# LASV entry inh: qHTS for Inhibitors of binding or entry into cells for Lassa Virus | Lassa virus pseudotype entry inhibition, cell reporter | Potency, µM (highest dose often 37.9 µM), usual class: inhibitors | 300,000 compounds, 1.2% hits | AID 540256, 2011; calls by dose curve; tested in HEK293 cells; further: nearly all actives have a fitted effect of over 50% in size
# HCMV antiviral: qHTS Assay for inhibitors of the human cytomegalovirus (HCMV) | HFF cells, HCMV-luciferase reporter, 72 h; active compounds read low | activity change, negative = inhibition, % at 57.5 µM | 410,000 compounds, 4.5% hits | AID 1259415, 2018; in the data active means activity change below about -60%; inconclusive means no clear call, values can overlap the other calls; inactive means above about -39%
#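 Screen run at 2 compound doses on HFFs infected with reporter HCMV, MOI 1 PFU/cell. Luciferase activity from cell lysates at 72 h post infection gave inhibition relative to buffer-only and Salinomycin wells.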
# Vaccinia mCherry: qHTS for Stage-Specific Inhibitors of Vaccinia Orthopoxvirus: mCherry Reporter Primary qHTS; Potency, µM (doses to about 36.5 µM), actives largely listed as inhibitors; 310,000 compounds, 0.63% hits; Vaccinia virus mCherry reporter infection, fluorescence; calls by dose curve; tested in A549 cells; further: nearly all actives have a fitted effect of over 35% in size
# Vaccinia Venus: qHTS for Stage-Specific Inhibitors of Vaccinia Orthopoxvirus: Venus Reporter Primary qHTS; Vaccinia virus Venus reporter expression, fluorescence; Potency, µM (doses to about 36.5 µM), actives largely listed as inhibitors; 330,000 compounds, 0.46% hits; AID 720580, 2013; calls by dose curve; tested in A549 cells; further: nearly all actives have a fitted effect of over 30% in size
# HCV inh: qHTS Assay for Inhibitors of Hepatitis C Virus (HCV) | Huh7.5.1 HCVcc-Cre infection, luciferase reporter, 44 h | Potency, µM (titrated, usually from 41.8 µM), usual class: inhibitors | 340,000 compounds, 3.4% hits; active means well fitted inhibition curve with a large enough effect; inconclusive means small, poorly fitted or top-dose-only effect, or another doubt; inactive means no such curve, though single readings can be large or run the other way
#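 HCVcc-Cre virus at an moi near 0.5 was added right after compound to cells cultured 4 h from seeding (1,000 cells/well). Luciferase activity was determined 44 h later, 15 min after substrate addition at RT.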
# MARV entry inh: qHTS for inhibitors of binding or entry into cells for Marburg Virus. Marburg virus pseudotyped entry inhibition, cell reporter. 300,000 compounds, 1.8% hits. Potency, µM (series often up to 37.8 µM), usual class: inhibitors; calls by dose curve; tested in HEK293 cells
# A number is an active result; i = inactive; ? = inconclusive; nt = no result given; ! = not confirmed by another sample; [ ] = remark or other dose. Shown are actives, neighbours in structure and some others; about 7.8% of the full set was active somewhere.
SMILES,LASV entry inh,HCMV antiviral,Vaccinia mCherry,Vaccinia Venus,HCV inh,MARV entry inh
COc1ccc(NC(=S)N(CCCN2CCCC2)Cc2cccn2Cc2ccc(Cl)cc2)cc1Cl,nt,-79,nt,nt,?,nt
COc1ccc2cc3c(N)nn(C(=O)c4cccc([N+](=O)[O-])c4)c3nc2c1,?,-85.5,i,i,i,?
COc1cccc(NC(=O)CSc2nc3c([nH]c4ccccc43)c(=O)n2-c2ccccc2)c1,?,?,i,i,nt,nt
COc1cc2nc(N(C)C)nc(NC3CCN(C)CC3)c2cc1OC,nt,nt,i,?,nt,nt
Cc1oncc1C(=O)Nc1ccc(C(F)(F)F)cc1,?,-69.2,i,i,i[8.37 µM],7.08µM
O=C1[C@H]2[C@@H]3[C@@H](O)[C@H](O)CC(=NOCc4ccccc4)[C@H]3CC[C@H]2C(=O)N1C1CCCCC1,?,nt,nt,nt,nt,i
CCOC(=O)[C@H](C)Oc1ccc2c(C)cc(=O)oc2c1C(C)=O,nt,nt,nt,nt,nt,i
Cn1c(Cc2ccccc2)nnc1SCc1cc(=O)n2ccsc2n1,i,-63,i,i,i,i
NCCCn1c(C(=O)c2cc(Cl)c(N)c(Cl)c2)c2ccc([N+](=O)[O-])cc2[n+]1[O-],nt,-67,?,13µM,?,nt
COc1ccc(NC(=S)N(CCCN2CCN(C)CC2)Cc2cccs2)cc1,?,?,i,i,i,?
COc1ccc(CN2Cc3cnnn3-c3ccccc3C2c2ccccc2)cc1 (centres undefined),nt,i,?,?,1.26µM,nt
COc1ccc(C(=O)n2nc(N)c3cc4ccc(C)cc4nc32)cc1OC,i,i,i,i,nt,i
COc1ccc(S(=O)(=O)N2CCN(c3ccccc3)CC2)cc1,?,i,i,i,i,i
CN(C)c1ccc2cc(S(=O)(=O)O)cc(O)c2c1,i,-100.3,?,i,i,i
COc1cc(CNC(=O)c2cccc(COc3ccc(Cl)cc3)c2)cc(OC)c1,?,i,?,i,7.94µM,?
O=S(=O)(c1ccc2ccccc2c1)N1CCN(C2CCN(Cc3ccccc3)CC2)CC1,?,i,nt,nt,22µM,?
Cc1ccc(C(=O)c2c3ccc([N+](=O)[O-])cc3[n+]([O-])n2CCC(N)=O)cc1,nt,i,?,?,13µM,nt
C[C@H]1CN=C(N(C)C)N1CCc1cccc(F)c1,nt,i,i,i,?,nt
COc1cc(OC)c(NS(=O)(=O)c2ccc(Cl)c(C(=O)OC(C)C(=O)N3CCCC3)c2)cc1Cl (centres undefined),i,-64,i,?,?,?
NC(=Nc1ccc(N)cc1)C(N)=Nc1ccc(N)cc1,i,-65,?,i,i,?
Cc1ccc(-n2c(SCC(=O)Nc3ccc4c(c3)OCCO4)nc3c([nH]c4ccccc43)c2=O)cc1,i,i,i,i,nt,nt
COc1ccc(-c2noc(C3CCCN(C(=O)CCc4ccccc4)C3)n2)cc1 (centres undefined),i,i,nt,nt,i,i
CC(C)OCC(O)CN1CCC(Cc2ccccc2)CC1 (centres undefined),nt,?,nt,nt,i,nt
CCOCCn1c(CN(C)Cc2ccccc2)nc2c1c(=O)n(C)c(=O)n2C,nt,i,i,i,i,nt
O=C1NC2(CCCCC2)N(C(=O)c2ccccc2)C2=C1CCCC2,nt,?,nt,nt,3.16µM,nt
SMILES,LASV entry inh,HCMV antiviral,Vaccinia mCherry,Vaccinia Venus,HCV inh,MARV entry inh
CCOC(=O)c1cc(-c2ccc(F)cc2)n(CC(=O)NC2CCCCC2)c1C,?,?,i,i,nt,nt
COc1ccc(NC(=S)N(CCCN2CCC(C)CC2)Cc2cccs2)cc1Cl,?,-90,i,i,?,?
COc1ccc(C2CC(c3ccccc3Cl)=NN2c2ccc(S(N)(=O)=O)cc2)cc1 (centres undefined),nt,i,12.6µM,?,?,nt
O=C1O/C(=C/Br)CCC1c1cccc2ccccc12 (centres undefined),21µM,nt,nt,nt,nt,10µM
CC(=O)N1CCC2(CC1)OC(=O)C(C)=C2C(=O)Nc1ccccc1C(F)(F)F,?,i,i,i,nt,nt
O=[N+]([O-])c1ccc(O)c(-c2ccnc3cc(-c4ccccc4)nn23)c1,?,-77.8,?,?,nt,i
O=C(NCc1noc2ccccc12)Nc1ccc(F)cc1F,?,i,i,i,nt,nt
O=C(c1ccc(Oc2ccc([N+](=O)[O-])cc2Cl)cc1)N1CCCC1,i,?,i,i,i,i
CCc1cccc(CC)c1NC(=O)CN1CC(C)SC1=NC1CCCCC1 (centres undefined),?,-63.1,i,i,i,?
Cc1ccc(-n2cc(CNCCc3cscn3)c(-c3ccc(F)cc3)n2)cc1,?,i,i,i,?,12.6µM
COc1cccc(C(C(=O)NC(C)(C)C)N(CCC(C)C)C(=O)CCC(=O)Nc2cc(C)on2)c1OC (centres undefined),i,i,i,i,i,8.9µM
Cc1cccc(COc2ccc(/C(O)=C3\C(=O)C(=O)N(CCN(C)C)[C@H]3c3ccncc3)cc2)c1,nt,nt,nt,nt,nt,i
CC(=O)Nc1ccc(S(=O)(=O)Oc2ccc(/C=N/NC(=O)c3ccc(Cl)cc3)cc2)cc1,i,i,?,i,3.98µM,i
O=C(Nc1ccc2c(c1)C(=O)NC2=O)c1ccccc1Cl,nt,i,i,i,i,nt
CCc1ccc(CN2CCN(Cc3ccc(SC)cc3)CC2)cc1,?,?,i,i,10µM,?
COc1cc(OC)c(NC(=O)c2c(N3CCCC3=O)c3cc(C)ccc3n2C)cc1Cl,i,i,i,i,nt,nt
O=C(NNC(=O)c1ccccc1Cl)c1ccc2c(=O)n3c(nc2c1)CCC3,nt,i,nt,nt,i,nt
COc1ccc(/C=N/NC(=O)c2ccc(NC(=O)c3ccccc3Br)cc2)cc1,18.4µM,-91.3,i,i,?,i
CCOc1ccc(C(=O)c2cn(Cc3ccc(Cl)cc3)c3cc(OC)c(OC)cc3c2=O)cc1,i,i,i,?,nt,?
CCCCCCOc1ccc(/C=C/C(=O)Nc2sc3c(c2C(=O)OC)CCC3)cc1OC,i,-107.4,i,i,nt,nt
Nc1cc(=O)nc(SCC(=O)Nc2cccc(Cl)c2)n1CCc1ccccc1,i,i,i,i,nt,i
O=C1COc2ccc(C(=O)/C=C/c3ccccc3)cc2N1,?,-84,i,i,i,i
COc1ccc2c(c1)CC(C(=O)NCc1ccc(F)cc1)CO2 (centres undefined),i,i,i,i,nt,nt
NC(=O)C1CCN(C(=O)CSc2ccsc2[N+](=O)[O-])CC1,nt,i,nt,nt,i,nt
O=c1cc(-c2ccccc2)[nH]c2nc3ccccc3n12,?,i,nt,nt,i,5.8µM
O=C(CCN1C(=O)/C(=C/c2ccc(Cl)cc2)SC1=S)Nc1cccnc1,i,i,i,i,i,i
COc1cccc(N2CCN(S(=O)(=O)c3ccc4ccccc4c3)CC2)c1,?,i,i,i,22µM,?
Cc1ccc(N2C(N)=C(C#N)C(c3cccnc3)C3=C2CCCC3=O)cc1 (centres undefined),i,i,i[1.46 µM],i,i,i

# High-throughput results: PubChem, National Center for Advancing Translational Sciences (NCATS)
